This is one part of a sample in which hits are shown more often than they occur.
CHX counter = Cycloheximide Counterscreen for Small Molecule Inhibitors of Shiga Toxin | cell reporter, cycloheximide protein synthesis inhibition counterscreen | max response, % | 12% of 300,000 active; in the data active = max response mostly above about 13%, no sharp cut-off; inactive = mostly below about 14%; note: read at 38.3 µM for the half of the compounds with a filed dose
Lassa entry inh = qHTS for Inhibitors of binding or entry into cells for Lassa Virus | Lassa virus pseudotype entry inhibition, cell reporter | Potency, µM (top dose mostly 37.9 µM), usual class: inhibitors | 1.2% of 300,000 active; calls by dose curve; tested in HEK293 cells; note: nearly all actives have a fitted effect of over 50% in size
Shiga toxin inh = A qHTS for Small Molecule Inhibitors of Shiga Toxin; 9.2% of 290,000 active; inhibition, % at 38.7 µM; Vero cells, Shiga toxin protein synthesis inhibition reporter; in the data active = inhibition mostly above about 28%, no sharp cut-off; inactive = mostly below about 43%
Marburg entry inh = qHTS for inhibitors of binding or entry into cells for Marburg Virus; Marburg virus pseudotyped entry inhibition, cell reporter; Potency, µM (highest dose often 37.8 µM), most hits filed as inhibitors; 1.8% of 300,000 active; calls by dose curve; tested in HEK293 cells
Vaccinia mCherry = qHTS for Stage-Specific Inhibitors of Vaccinia Orthopoxvirus: mCherry Reporter Primary qHTS | Vaccinia virus mCherry reporter infection, fluorescence | Potency, µM (titrated, usually from 36.5 µM), usual class: inhibitors | 0.63% of 310,000 active | AID 720579, 2013; calls by dose curve; tested in A549 cells; note: nearly all actives have a fitted effect of over 35% in size
Vaccinia Venus = qHTS for Stage-Specific Inhibitors of Vaccinia Orthopoxvirus: Venus Reporter Primary qHTS | 0.46% of 330,000 active | Potency, µM (top dose mostly 36.5 µM), hits mostly inhibitors | Vaccinia virus Venus reporter expression, fluorescence; calls by dose curve; tested in A549 cells; note: nearly all actives have a fitted effect of over 30% in size
A number is an active result; 0 = inactive; ? = inconclusive; - = no result shown; + = active, no number; [ ] = remark or other dose.

SMILES	CHX counter	Lassa entry inh	Shiga toxin inh	Marburg entry inh	Vaccinia mCherry	Vaccinia Venus
CCc1nc2cc(C(=O)N[C@H]3CCCCNC3=O)cc(NC(=O)c3ccccc3OC)c2n1C	-	-	-	-	0	0
O=C(NCC(=O)N1CCN(c2ccccc2O)CC1)c1cccs1	-	0	-	0	?	0
O=C(NCc1ccccn1)Nc1cccc(F)c1	26	-	39	-	-	-
CCOC(=O)C1CCCN(c2ncnc3c2nnn3C)C1 (stereo unspecified)	-	?	-	-	0	0
CC1=NN(C(N)=S)C(=O)C1N=Nc1ccc(C)cc1C (stereo unspecified)	28.6	-	58.6	0	-	-
CCOC(=O)c1cnc2c(ccc3ccccc32)c1Nc1ccccc1O	-	0	-	0	0	0
O=C(N/N=C/c1ccc(O)c2ncccc12)c1cccc(Br)c1	0	?	0	13µM	?	?
Cc1ccc(NC(=O)c2ccccc2F)c(NC(=O)c2ccccc2F)c1	-	?	-	?	0	0
CC(=O)Nc1ccc(NC(=O)COc2ccc(S(=O)(=O)N3CCCC3)cc2)cc1	0	0	0	0	0	0
Cc1ccc(NC(=O)NCc2cccnc2)cc1	19	0	0	0	0	0
CCOc1cc(/C=C\[N+](=O)[O-])ccc1OCC(=O)N1CCOCC1	0	0	0	0	0	0
CC(=O)c1ccc(NC(=O)c2sc(-n3nc(C)c(CCC(C)C)c3C)nc2C)cc1	-	0	-	0	0	0
COc1ccc(-c2cc(=Nc3ccccc3)c3cc(C)ccc3o2)cc1	86	0	97	?	-	-
O=C(CNC(=O)[C@@H]1Cc2ccccc2CN1)Nc1ccc2c(c1)OCO2	0	-	0	-	-	-
CN(C)c1ccc(C2NC(=O)c3ccccc3N2)cc1 (stereo unspecified)	46	?	66	10µM	0	?
CCn1c(=N)n(CC(=O)c2ccc(Cl)c(Cl)c2)c2ccccc21	40	?	74	?	?	0
CC(C)(C)OC(=O)NCCC(=O)N/N=C/c1ccc2ncccc2c1	0	0	0	0	0	0
COc1ccc(N2C(=O)/C(=C/c3cccs3)C(=O)NC2=S)cc1	0	0	0	0	0[7.34 µM]	0[7.34 µM]
CCOC(=O)C[C@@H](C#N)c1cn(C)c2ccccc12	-	-	-	0	-	-
COc1ccccc1NC(=O)CCC(=O)OCc1cccc([N+](=O)[O-])c1	0	0	0	0	0	0
Cc1ccc(-c2ccc(CCC(=O)O)n2NC(=O)c2cccs2)cc1	34	0	0	?	0	0
O=[N+]([O-])/C(C(Cl)=C(Cl)Cl)=C1\Nc2ccccc2O1	17	0	71	0	0	0
Cc1ccc(N(C)C(=O)n2cnc3ccccc32)cc1	0	0	0	?	0	0
Cc1cccc(C(=O)Nc2cccc3cccnc23)c1	44.6	-	69.6	-	-	-
CCN(CC)C(=O)[C@H]1CC(CC(=O)NC/C=C(\C)CCC=C(C)C)C(=O)N2CCc3c([nH]c4ccccc34)[C@]12C (stereo partly specified)	-	-	-	-	0	0
SMILES	CHX counter	Lassa entry inh	Shiga toxin inh	Marburg entry inh	Vaccinia mCherry	Vaccinia Venus
Cc1cc(C)n(CC(=O)N/N=C/c2cccs2)n1	39.7	?	79.0	0	0	0
Cc1cc(N)n2ncc(-c3ccc(F)cc3)c2n1	50.4	?	67.6	0	?	0
CCc1ccc(NC(=O)CSc2cn(CC(=O)N3CCOCC3)c3ccccc23)cc1	-	0	-	-	0	0
CN1C(=O)C(CC(=O)Nc2ccc(F)cc2)N(CCCc2ccccc2)C1=S (stereo unspecified)	0	?	0	11.2µM	-	?
CNC(=O)c1ccc(NC(=O)/C=C/c2cccc(F)c2)cc1	27	-	0	-	-	-
O=C(CSc1nc(=O)[nH]c2c1CCCC2)Nc1ccc(Cl)c(Cl)c1	-	0	-	-	0[7.34 µM]	0[7.34 µM]
COc1ccc([C@@]23Oc4cc(OC)cc(OC)c4[C@]2(O)[C@H](O)[C@H](C(=O)N(C)C)[C@H]3c2ccccc2)cc1	-	?	-	0.11µM	+	0.0001µM
Cc1ccc(Cn2c(=N)n(CC(O)COc3ccccc3)c3ccccc32)cc1 (stereo unspecified)	0	?	0	15.8µM	?	?
CCOC(=O)C1=C(C)OC(N)=C(C#N)C1c1cc2ccccc2nc1N1CCCCC1 (stereo unspecified)	0	?	0	0	0	0
CCc1ccc(N2C(=O)CS(=O)(=O)C23C(=O)N(Cc2ccccc2F)c2ccccc23)cc1 (stereo unspecified)	-	0	-	-	0	0
O=C(/C=C/Nc1ccc(F)cc1F)c1ccc(Br)cc1	-	7.1µM	-	?	0	0
O=C(N/N=C/C=C/c1ccccc1)c1cccc(Br)c1	0	0	0	?	0	0
COc1ccc(NC(=O)CSc2ccccc2)c(OC)c1	43.0	?	82.6	0	-	0
O=C(CSc1cccc[n+]1[O-])c1cc(Cl)ccc1Cl	28	0	78	0	0	0
O=C(NCc1cccnc1)[C@@H]1CC=C[C@@H]2CCN(C3CCCCC3)C(=O)[C@@H]21	-	-	-	-	0	0
CC(C)(C)Nc1nc(-c2ccc3c(c2)CCN3C(=O)C2CC2)cs1	43.1	?	97.9	?	?	0
COc1ccc(CC(=O)Nc2ccc3c(c2)CCC3)cc1OC	0	11µM	0	?	-	?
O=C1CN(C(=O)/C=C/c2cc(Br)ccc2F)CCN1	0	0	0	0	0	0
O=[N+]([O-])c1cc(C(F)(F)F)ccc1N1CCN(S(=O)(=O)c2ccc3ccccc3c2)CC1	0	0	0	11.2µM	-	?
Nc1nonc1C(=O)OCC(=O)c1ccc(Cl)cc1	0	0	0	0	0	0
O=C(CNC(=O)c1cccc(F)c1)N/N=C/c1cc(Br)ccc1OC(=O)/C=C/c1ccco1	0	?	0	18µM	-	-
Cc1cccc(COc2ncnc3nc[nH]c23)c1	0	?	35.2	0	0	0
C[C@H]1C(=O)N(S(=O)(=O)c2ccc([N+](=O)[O-])cc2)[C@H]1c1ccc(F)cc1	0	-	0	-	-	-
O=C(CNc1ccccc1)N/N=C/c1c(O)ccc2ccccc12	0	-	0	-	-	-
O=C(CCSc1ccc(Cl)cc1)c1ccco1	0	-	0	-	-	-
SMILES	CHX counter	Lassa entry inh	Shiga toxin inh	Marburg entry inh	Vaccinia mCherry	Vaccinia Venus
COc1ccc(-c2cnn3c(C)cc(C)nc23)cc1OC	-	0	-	-	0	0
COc1ccc(NC(=O)CS(=O)(=O)c2ccccc2Cl)cc1	16	0	0	0	0	0
CCOC(=O)Cn1c2ccccc2c2nc3ccccc3nc21	12	0	0	0	0	0
Cc1cccnc1NC(=O)c1ccc2c(c1)OCO2	-	0	-	0	0	0
O=C(Nc1ccc(S(=O)(=O)NCc2ccccc2)cc1)Nc1ccc2c(c1)OCO2	27.8	0	81.2	0	0	0
C[C@@H]1CC[C@H]2C(=O)N(Cc3cccc([N+](=O)[O-])c3)C[C@@H](O)CN2[C@@H]1c1ccc(Br)cc1	-	-	-	0	-	-
COc1ccc(C(=O)NCCn2cc(SCC(=O)Nc3cc(C)on3)c3ccccc32)cc1OC	0	0	0	?	0	0
Cc1ccc(-c2nc(CS(=O)(=O)CC(=O)NCCCN(Cc3ccccc3)C(C)C)c(C)o2)cc1	0	-	0	-	-	-
Cc1cccc2nc(-c3ccccn3)c(Nc3ccc(F)cc3)n12	-	?	-	?	10µM	?
O=C(CSc1ccc(Cl)cc1)c1ccco1	0	0	65	0	0	0
COc1cc(OC)cc(-c2nnc(NC(=O)CCS(=O)(=O)c3ccc(F)cc3)o2)c1	-	0	-	?	5.6µM	7.9µM
Cc1cc2c(s1)c1cnn(Cc3ccc(F)cc3F)c(=O)c1n2C	0	-	0	-	-	-
COc1ccccc1N1CCN(S(=O)(=O)CCNC(=O)C2CC2)CC1	-	0	-	0	0	0

Assay outcomes: PubChem, National Center for Advancing Translational Sciences (NCATS)
